# About 410 targets per protein were measured; listed, in parts, are those with the strongest signals and a random draw of the rest.
# B1: Protein L(A-C2) (Finegoldia magna), Q51912 (protein)
# chain: ADEPIDLEKLEEKRDKENVGNLPKFDNEVKDGSENPMAKYPDFDDEASTRFETENNEFEEKKVVSDNFFDQSEHPFVENKEETPETPETDSEEEVTIKANLIFANGSTQTAEFKGTFEKATSEAYAYADTLKKDNGEYTVDVADKGYTLNIKFAGKEKTPEEPKEEVTIKANLIYADGKTQTAEFKGTFEEATAEAYRYADALKKDNGEYTVDVADKGYTLNIKFAGKEKTPEEPKEEVTIKANLIYADGKTQTAEFKGTFEEATAEAYRYADLLAKENGKYTVDVADKGYTLNIKFAGKEKTPEEPKEEVTIKANLIYADGKTQTAEFKGTFAEATAEAYRYADLLAKENGKYTADLEDGGYTINIRFAGKKVDEKPEEKEQVTIKENIYFEDGTVQTATFKGTFAEATAEAYRYADLLSKEHGKYTADLEDGGYTINIRFAGKEEPEETPEKPEVQDGYASYEEAEAAAKEALKNDDVNKSYTIRQGADGRYYYVLSPVEAEEEKPEAQNGYATYEEAEAAAKKALENDPINKSYSIRQGADGRYYYVLSPVEAE
# Legend:
# Experiment in all cases: glycan array binding signal (z-score within array); higher = stronger binding
# Settings in all cases: glycan notation: IUPAC condensed, linker removed
# [1] = biological target: Fuc(a1-2)Gal(b1-3)GalNAc(a1-3)[Fuc(a1-2)]Gal(b1-4)GlcNAc
# Outline: (§1)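 Negative Z-scores can be read as non-binding. The Z-score is calculated within each array and then averaged across arrays of one protein sequence at different concentrations or buffers and across linkers. Arrays, 3228 in all, were curated from the Consortium for Functional Glycomics database and kept only where the protein sequence was available.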
# [2] = biological target: Fuc(a1-2)Gal(b1-3)GlcNAc(b1-3)[Gal(b1-4)GlcNAc(b1-6)]Gal(b1-4)Glc
# Outline: as §1
# [3] = biological target: Fuc(a1-2)Gal(b1-4)[Fuc(a1-3)]GlcNAc(b1-3)GalNAc
# Outline: as §1
# [4] = biological target: Fuc(a1-2)[Gal(a1-3)]Gal(b1-4)GlcNAc(b1-3)GalNAc
# Outline: as §1
# [5] = biological target: Fuc(a1-2)[GalNAc(a1-3)]Gal(b1-4)GlcNAc(b1-3)GalNAc
# Outline: as §1
# [6] = biological target: Fuc(a1-2)[GalNAc(a1-3)]Gal(b1-4)[Fuc(a1-3)]GlcNAc
# Outline: as §1
# [7] = biological target: Fuc(a1-3)[Gal(b1-4)]GlcNAc(b1-2)Man(a1-3)[Fuc(a1-3)[Gal(b1-4)]GlcNAc(b1-2)Man(a1-6)]Man(b1-4)GlcNAc(b1-4)[Fuc(a1-6)]GlcNAc
# Outline: as §1
# [8] = biological target: Fuc(a1-3)[Gal(b1-4)]GlcNAc(b1-3)Gal(b1-3)[Fuc(a1-4)]GlcNAc
# Outline: as §1
# [9] = biological target: Fuc(a1-3)[Gal3S(b1-4)]GlcNAc
# Outline: as §1
# [10] = biological target: Fuc(a1-4)GlcNAc
# Outline: as §1
# [11] = biological target: Gal(a1-3)Gal(b1-4)GlcNAc(b1-6)GalNAc
# Outline: as §1
# [12] = biological target: Gal(a1-4)Gal(b1-4)GlcNAc(b1-3)Gal(b1-4)Glc
# Outline: as §1
# [13] = biological target: Gal(b1-3)GlcNAc(b1-2)Man(a1-3)[Gal(b1-3)GlcNAc(b1-2)Man(a1-6)]Man(b1-4)GlcNAc(b1-4)[Fuc(a1-6)]GlcNAc
# Outline: as §1
# [14] = biological target: Gal(b1-3)GlcNAc(b1-2)Man(a1-3)[GlcNAc(b1-4)][Gal(b1-3)GlcNAc(b1-2)Man(a1-6)]Man(b1-4)GlcNAc(b1-4)GlcNAc
# Outline: as §1
# [15] = biological target: Gal(b1-3)[Fuc(a1-4)]GlcNAc(b1-6)GalNAc
# Outline: as §1
# [16] = biological target: Gal(b1-4)GalNAc(b1-3)[Fuc(a1-2)]Gal(b1-4)GlcNAc
# Outline: as §1
# [17] = biological target: Gal(b1-4)GlcNAc
# Outline: as §1
# [18] = biological target: Gal(b1-4)GlcNAc(b1-2)[Gal(b1-4)GlcNAc(b1-4)]Man(a1-3)[GlcNAc(b1-4)][Gal(b1-4)GlcNAc(b1-2)[Gal(b1-4)GlcNAc(b1-6)]Man(a1-6)]Man(b1-4)GlcNAc(b1-4)GlcNAc
# Outline: as §1
# [19] = biological target: Gal(b1-4)GlcNAc(b1-3)Gal(b1-4)GlcNAc(b1-2)Man(a1-3)[Gal(b1-4)GlcNAc(b1-3)Gal(b1-4)GlcNAc(b1-2)Man(a1-6)]Man(b1-4)GlcNAc(b1-4)[Fuc(a1-6)]GlcNAc
# Outline: as §1
# [20] = biological target: Gal(b1-4)GlcNAc(b1-3)Gal(b1-4)GlcNAc(b1-3)Gal(b1-4)GlcNAc(b1-2)Man(a1-3)[Gal(b1-4)GlcNAc(b1-3)Gal(b1-4)GlcNAc(b1-3)Gal(b1-4)GlcNAc(b1-2)Man(a1-6)]Man(b1-4)GlcNAc(b1-4)GlcNAc
# Outline: as §1
# [21] = biological target: Gal(b1-4)GlcNAc(b1-3)Gal(b1-4)GlcNAc(b1-6)[Gal(b1-3)]GalNAc
# Outline: as §1
# [22] = biological target: Gal6S(b1-4)Glc
# Outline: as §1
# [23] = biological target: GalNAc(a1-3)GalNAc
# Outline: as §1
# [24] = biological target: GalNAc(b1-3)Gal
# Outline: as §1
# [25] = biological target: GalNAc(b1-3)Gal(a1-4)Gal(b1-4)GlcNAc(b1-3)Gal(b1-4)Glc
# Outline: as §1
# [26] = biological target: GalNAc6S(b1-4)GlcNAc
# Outline: as §1
# [27] = biological target: GlcA(b1-3)Gal
# Outline: as §1
# [28] = biological target: GlcNAc(b1-2)Man(a1-3)[GlcNAc(b1-2)Man(a1-6)]Man(b1-4)GlcNAc(b1-4)[Fuc(a1-6)]GlcNAc
# Outline: as §1
# [29] = biological target: GlcNAc(b1-2)Man(a1-3)[GlcNAc(b1-4)][GlcNAc(b1-2)Man(a1-6)]Man(b1-4)GlcNAc(b1-4)[Fuc(a1-6)]GlcNAc
# Outline: as §1
# [30] = biological target: GlcNAc(b1-3)Gal(b1-4)GlcNAc
# Outline: as §1
binder,measurement,setting,value
B1,glycan array binding signal (z-score),[1],-0.969
same,glycan array binding signal (z-score),[2],-0.355
same,glycan array binding signal (z-score),[3],2.89
same,glycan array binding signal (z-score),[4],6.17
same,glycan array binding signal (z-score),[5],-0.485
same,glycan array binding signal (z-score),[6],3.52
same,glycan array binding signal (z-score),[7],1.71
same,glycan array binding signal (z-score),[8],0.052
same,glycan array binding signal (z-score),[9],-0.101
same,glycan array binding signal (z-score),[10],-0.933
same,glycan array binding signal (z-score),[11],-0.284
same,glycan array binding signal (z-score),[12],-0.164
same,glycan array binding signal (z-score),[13],0.716
same,glycan array binding signal (z-score),[14],0.568
same,glycan array binding signal (z-score),[15],3.16
same,glycan array binding signal (z-score),[16],-0.365
same,glycan array binding signal (z-score),[17],-0.975
same,glycan array binding signal (z-score),[18],-0.468
same,glycan array binding signal (z-score),[19],0.357
same,glycan array binding signal (z-score),[20],3.21
same,glycan array binding signal (z-score),[21],3.67
same,glycan array binding signal (z-score),[22],-0.354
same,glycan array binding signal (z-score),[23],-0.445
same,glycan array binding signal (z-score),[24],-0.354
same,glycan array binding signal (z-score),[25],0.127
same,glycan array binding signal (z-score),[26],-0.775
same,glycan array binding signal (z-score),[27],-0.562
same,glycan array binding signal (z-score),[28],2.85
same,glycan array binding signal (z-score),[29],-0.153
same,glycan array binding signal (z-score),[30],-0.623
